# According to PubChem BioAssay (Tox21):
# Records with an inconclusive call do not appear. A number with no mark means an inactive call. Calls of active or inactive are those of the source. The call rests on the fitted dose curve.
# Assay: qHTS assay to identify small molecule agonists or antagonists of the thyroid stimulating hormone receptor (TSHR) signaling pathway - wild type cell line counter screen (AID 1259384)
# Details: HEK293 wild type, cAMP HTRF counter-screen, active compounds read high; series mostly up to 92.4 µM; cAMP activity change: at the top concentration
# From the text: U.S. Tox21 Program National Center for Advancing Translational Sciences [NCATS] NIH Chemical Genomics Center [NCGC] U.S. Environmental Protection Agency [EPA] National Institutes of Environmental Health Sciences [NIEHS] National Toxicology Program [NTP] U.S. Food and Drug Administration [FDA] Tox21 Assay Overview: TSHR is the receptor for thyrotropin (thyroid stimulating hormone or TSH), a member of the glycoprotein hormone family. TSH is released by the anterior pituitary gland and is the main regulator of thyroid gland growth and development. Upon binding circulating thyrotropin, a G-protein signal cascade activates adenylyl cyclase and […] cAMP concentration is increased. cAMP is a key second messenger involved extensively in cellular signal transduction pathways associated with the majority of G-protein coupled receptors (GPCRs). The activation of these GPCRs by neurotransmitters, lipids, nucleotides, peptides and hormones results in the activation or the inhibition of plasma membrane-bound adenylate cyclase through heterotrimeric G-proteins. A cell-based TSHR-Hek293 assay can be used to identify TSHR agonists. To eliminate the false positive compounds identified from screening a cell-based TSHR-Hek293 cell line, cAMP assay in a wild type Hek293 cells was used as a counter screening.
# Tox21 Assay Protocol Summary: Hek293 cells (wild type) were dispensed at 800 cells/4 uL/well in 1536-well white plates using a Multidrop dispenser. After the assay plates were incubated at a 37 C/5% CO2 incubator for 18 hrs, 23 nL of compounds dissolved in DMSO, positive controls or DMSO only was transferred to the assay plate by a pin tool, followed by 1 ul medium containing Ro20-1724. After 30 min of incubation at room temperature, 2.5 ul/well of cAMP-d2 and 2.5 ul/well of anti-cAMP-cryptate were added respectively into the assay plates using a Flying Reagent Dispenser. The plates were incubated at room temperature for 1 hr. The fluorescence intensity in the plates was measured using an Envision plate reader. Each test compound was measured at 15 concentrations and in triplicates.
# On the % scale 0 is the no-effect control and ±100 the full control effect.
SMILES,cAMP activity change,outcome
N#CNC#N,-4.51%,–
C[C@H]1O[C@@H](O[C@H]2[C@@H](O)C[C@H](O[C@H]3[C@@H](O)C[C@H](O[C@H]4CC[C@@]5(C)[C@H](CC[C@@H]6[C@@H]5CC[C@]5(C)[C@@H](C7=CC(=O)OC7)CC[C@]65O)C4)O[C@@H]3C)O[C@@H]2C)C[C@H](O)[C@@H]1O,–,inactive
CC1(c2ccc(Oc3ccccc3)cc2)OC(=O)N(Nc2ccccc2)C1=O (stereo not given),1.65%,–
C=CCOC(N)=O,4.48%,–
O=CC(Br)(Br)Br,-2.51%,–
BrCBr,-0.333%,–
BrC(Br)Br,-1.91%,–
CCOC(=O)C1(c2ccccc2)CCN(CCC(C#N)(c2ccccc2)c2ccccc2)CC1,1.26% [at 42.5 µM],–
C=CC(=O)OCCCCOC(=O)C=C,0.342%,–
BrCC(Br)c1ccccc1 (stereo not given),0.59%,–
CC1(C)[C@H](C(=O)O[C@H](C#N)c2cccc(Oc3ccccc3)c2)[C@@H]1/C=C(\Cl)C(F)(F)F,–,inactive
C[As+](C)(C)CC(=O)[O-],3.79%,–
C[C@@H]1CC[C@@]2(OC1)O[C@H]1[C@@H](O)[C@H]3[C@@H]4CC[C@H]5C[C@@H](O[C@@H]6O[C@H](CO)[C@H](O[C@@H]7O[C@H](CO)[C@@H](O)[C@H](O[C@@H]8OC[C@@H](O)[C@H](O)[C@H]8O)[C@H]7O[C@@H]7O[C@H](CO)[C@@H](O)[C@H](O[C@@H]8O[C@H](CO)[C@@H](O)[C@H](O)[C@H]8O)[C@H]7O)[C@H](O)[C@H]6O)[C@H](O)C[C@]5(C)[C@H]4CC[C@]3(C)[C@H]1[C@@H]2C,-2%,–
Fc1ccc(Oc2ccnc3cc(Cl)cc(Cl)c23)cc1,-0.463%,–
O=[N+]([O-])O.O=[N+]([O-])O.[Cd],3.96%,–
CC(C)[C@H](C(=O)OC(C#N)c1cccc(Oc2ccccc2)c1)c1ccc(OC(F)F)cc1 (stereo not given in full),5.82%,–
CC(=O)O[C@H]1CC[C@@]2(C)C(=CC[C@@H]3[C@@H]2CC[C@]2(C)C(=O)CC[C@@H]32)C1,9.17%,–
CC(=O)c1ccc(-c2ccccc2)cc1,-3.59%,–
CC(=O)C(Cl)(Cl)Cl,-2.75%,–
O=c1c(C2CC(c3ccc(-c4ccc(Br)cc4)cc3)Cc3ccccc32)c(O)sc2ccccc12 (stereo not given),0.563% [at 42.5 µM],–

SMILES,cAMP activity change,outcome
Brc1c(Br)c(Br)c(Oc2c(Br)c(Br)c(Br)c(Br)c2Br)c(Br)c1Br,-3.73% [at 18.9 µM],–
CC(C)OS(C)(=O)=O,5.03%,–
c1ccc2cc3c(cc2c1)-c1cccc2cccc-3c12,2.08%,–
ClCc1ccccc1CCl,-2.29%,–
N#Cc1ccc(O)cc1,3.23%,–
N#CSCSC#N,–,inactive
CC(C)(C)c1cc([N+](=O)[O-])cc(C(C)(C)C)c1O,6.18%,–
Cc1cc(N=Nc2ccccc2C)ccc1N,–,inactive
CCOCCOC(C)=O,4.44%,–
COc1cccc(C(=O)CCN[C@@H](C)[C@H](O)c2ccccc2)c1,9.87% [at 42.5 µM],–
CN(C)[C@@H]1C(=O)C(C(N)=O)=C(O)[C@@]2(O)C(=O)C3=C(O)c4c(O)ccc(Cl)c4[C@@](C)(O)[C@H]3C[C@@H]12,0.149%,–
CC(O)C#N (stereo not given),6.03%,–
CCC(C)(C)C(=O)OC1=C(c2ccc(Cl)cc2Cl)C(=O)OC12CCCCC2,-0.0707%,–
CC(=O)OC1(c2ccccc2)CCN(CCc2ccccc2)CC1,-2.97%,–
CC(C)(O)c1cnn2c(-c3ccc(F)c(-c4c(F)cccc4C#N)c3)cnc2n1,0.72%,–
CSCCCN=C=S,3.41%,–
CC(C)Oc1cccc(NC(=O)c2ccccc2C(F)(F)F)c1,6.74%,–
COc1cc(N)c(Cl)cc1C(=O)NC1CN2CCC1CC2 (stereo not given),-1.89% [at 42.5 µM],–
ClCc1ccc(Cl)cc1Cl,-3.7%,–
O=[N+]([O-])c1cc(C(F)(F)F)c(Cl)c([N+](=O)[O-])c1Cl,-1.15%,–
